# Assay results published in the supplement of paper PMC10849652.
# Of roughly 7,900 targets only a part is listed; those with a hit were picked by preference. About 0.6% of all pairs of compound and target were hits. A number with no mark means an inactive call.
# Columns and labels:
# Assay in all cases: log2 fold change, soluble protein after heating vs DMSO (PISA); higher = thermal stabilisation; K562 cells, 10 uM, 30 min; active = over 0.2 and 3.5 SD of the protein, either way, in both replicates (recomputed)
# [1] = compound: CN1CCN(CCOc2cc(OC3CCOCC3)c3c(Nc4c(Cl)ccc5c4OCO5)ncnc3c2)CC1 [saracatinib]
# How it was run: (§1)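 K562 cells at 2×10^6 cells/mL were treated with 10 μM compound for 30 min. Aliquots were heated for 3 min across 48°C-58°C, pooled, and extracted in PBS with 0.5% NP-40 at 4°C; soluble protein was the supernatant after 21,000xg for 90 min. Soluble protein was quantified by TMTpro 16plex LC-MS/MS with channel sums equalised, and reported as log2 fold change in thermal stability against DMSO controls, with values from duplicates.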
# [2] = compound: CN1CCN(c2nc(C3=C(c4c[nH]c5ccccc45)C(=O)NC3=O)c3ccccc3n2)CC1 [sotrastaurin]
# How it was run: as §1
# [3] = compound: CN1CC[C@H](c2c(O)cc(O)c3c(=O)cc(-c4ccccc4Cl)oc23)[C@H](O)C1 [alvocidib]
# How it was run: as §1
# [4] = compound: CN1CCc2c(c3ccccc3n2Cc2ccc(C(=O)NO)cc2)C1 [Tubastatin A]
# How it was run: as §1
# [5] = compound: CNC(=O)C1=CC=CC=C1NC2=NC(=NC=C2Cl)NC3=C(C=C(C=C3)N4CCOCC4)OC
# How it was run: as §1
# [6] = compound: CNC(=O)c1ccc(Nc2ncc(C(F)(F)F)c(NCc3nccnc3N(C)S(C)(=O)=O)n2)cc1 [defactinib]
# How it was run: as §1
# [7] = compound: CNCc1ccc(-c2[nH]c3cc(F)cc4c3c2CCNC4=O)cc1 [rucaparib]
# How it was run: as §1
# [8] = compound: CNc1nc(-c2ccc3c(N)n[nH]c3c2)cc(N2C[C@@H](C(=O)NC3CCCCC3)CC[C@H]2C)n1
# How it was run: as §1
# [9] = compound: COC(=O)N[C@@H](C)CNc1nccc(-c2cn(C(C)C)nc2-c2cc(Cl)cc(NS(C)(=O)=O)c2F)n1 [encorafenib]
# How it was run: as §1
# [10] = compound: COC(=O)[C@H](CCSC)NC(=O)C1=C(C=C(C=C1)NC[C@H](CS)N)C2=CC=CC=C2
# How it was run: as §1
# [11] = compound: COC1=CC=C(C=C1)CN2C=CC3=C2C=C(C=C3)C(=O)NO
# How it was run: as §1
# [12] = compound: CON(C)C(=O)N1N=C(c2cc(F)ccc2F)S[C@@]1(CCCN)c1ccccc1 [filanesib]
# How it was run: as §1
# [13] = compound: CO[C@H]1C[C@@H]2CC[C@@H](C)[C@@](O)(O2)C(=O)C(=O)N2CCCC[C@H]2C(=O)O[C@H]([C@H](C)C[C@@H]2CC[C@H](n3cnnn3)[C@H](OC)C2)CC(=O)[C@H](C)/C=C(\C)[C@@H](O)[C@@H](OC)C(=O)[C@H](C)C[C@H](C)/C=C/C=C/C=C/1C [zotarolimus]
# How it was run: as §1
# [14] = compound: COc1cc(C(=O)O)ccc1NC(=O)[C@@H]1N[C@@H](CC(C)(C)C)[C@](C#N)(c2ccc(Cl)cc2F)[C@H]1c1cccc(Cl)c1F [idasanutlin]
# How it was run: as §1
# [15] = compound: COc1cc(Nc2ncc3c(n2)-c2ccc(Cl)cc2C(c2c(F)cccc2OC)=NC3)ccc1C(=O)O [alisertib]
# How it was run: as §1
# [16] = compound: COc1cc2nc(-c3cc(F)ccc3O)nc(N[C@@H]3CNC[C@H]3C(C)(C)O)c2cc1OC
# How it was run: as §1
# [17] = compound: COc1cc2ncnc(Nc3ccc(F)c(Cl)c3)c2cc1OCCCN1CCOCC1 [gefitinib]
# How it was run: as §1
# [18] = compound: COc1cccc2cc(-c3nc([C@H]4CC[C@H](C(=O)O)CC4)n4ncnc(N)c34)[nH]c12
# How it was run: as §1
# [19] = compound: CS(=O)(=O)CCNCc1ccc(-c2ccc3ncnc(Nc4ccc(OCc5cccc(F)c5)c(Cl)c4)c3c2)o1 [lapatinib]
# How it was run: as §1
# [20] = compound: CS(=O)(=O)N1CCN(Cc2cc3nc(-c4cccc5[nH]ncc45)nc(N4CCOCC4)c3s2)CC1 [pictilisib]
# How it was run: as §1
# UniProt O14981, sequence (O14981 whole entry, looked up): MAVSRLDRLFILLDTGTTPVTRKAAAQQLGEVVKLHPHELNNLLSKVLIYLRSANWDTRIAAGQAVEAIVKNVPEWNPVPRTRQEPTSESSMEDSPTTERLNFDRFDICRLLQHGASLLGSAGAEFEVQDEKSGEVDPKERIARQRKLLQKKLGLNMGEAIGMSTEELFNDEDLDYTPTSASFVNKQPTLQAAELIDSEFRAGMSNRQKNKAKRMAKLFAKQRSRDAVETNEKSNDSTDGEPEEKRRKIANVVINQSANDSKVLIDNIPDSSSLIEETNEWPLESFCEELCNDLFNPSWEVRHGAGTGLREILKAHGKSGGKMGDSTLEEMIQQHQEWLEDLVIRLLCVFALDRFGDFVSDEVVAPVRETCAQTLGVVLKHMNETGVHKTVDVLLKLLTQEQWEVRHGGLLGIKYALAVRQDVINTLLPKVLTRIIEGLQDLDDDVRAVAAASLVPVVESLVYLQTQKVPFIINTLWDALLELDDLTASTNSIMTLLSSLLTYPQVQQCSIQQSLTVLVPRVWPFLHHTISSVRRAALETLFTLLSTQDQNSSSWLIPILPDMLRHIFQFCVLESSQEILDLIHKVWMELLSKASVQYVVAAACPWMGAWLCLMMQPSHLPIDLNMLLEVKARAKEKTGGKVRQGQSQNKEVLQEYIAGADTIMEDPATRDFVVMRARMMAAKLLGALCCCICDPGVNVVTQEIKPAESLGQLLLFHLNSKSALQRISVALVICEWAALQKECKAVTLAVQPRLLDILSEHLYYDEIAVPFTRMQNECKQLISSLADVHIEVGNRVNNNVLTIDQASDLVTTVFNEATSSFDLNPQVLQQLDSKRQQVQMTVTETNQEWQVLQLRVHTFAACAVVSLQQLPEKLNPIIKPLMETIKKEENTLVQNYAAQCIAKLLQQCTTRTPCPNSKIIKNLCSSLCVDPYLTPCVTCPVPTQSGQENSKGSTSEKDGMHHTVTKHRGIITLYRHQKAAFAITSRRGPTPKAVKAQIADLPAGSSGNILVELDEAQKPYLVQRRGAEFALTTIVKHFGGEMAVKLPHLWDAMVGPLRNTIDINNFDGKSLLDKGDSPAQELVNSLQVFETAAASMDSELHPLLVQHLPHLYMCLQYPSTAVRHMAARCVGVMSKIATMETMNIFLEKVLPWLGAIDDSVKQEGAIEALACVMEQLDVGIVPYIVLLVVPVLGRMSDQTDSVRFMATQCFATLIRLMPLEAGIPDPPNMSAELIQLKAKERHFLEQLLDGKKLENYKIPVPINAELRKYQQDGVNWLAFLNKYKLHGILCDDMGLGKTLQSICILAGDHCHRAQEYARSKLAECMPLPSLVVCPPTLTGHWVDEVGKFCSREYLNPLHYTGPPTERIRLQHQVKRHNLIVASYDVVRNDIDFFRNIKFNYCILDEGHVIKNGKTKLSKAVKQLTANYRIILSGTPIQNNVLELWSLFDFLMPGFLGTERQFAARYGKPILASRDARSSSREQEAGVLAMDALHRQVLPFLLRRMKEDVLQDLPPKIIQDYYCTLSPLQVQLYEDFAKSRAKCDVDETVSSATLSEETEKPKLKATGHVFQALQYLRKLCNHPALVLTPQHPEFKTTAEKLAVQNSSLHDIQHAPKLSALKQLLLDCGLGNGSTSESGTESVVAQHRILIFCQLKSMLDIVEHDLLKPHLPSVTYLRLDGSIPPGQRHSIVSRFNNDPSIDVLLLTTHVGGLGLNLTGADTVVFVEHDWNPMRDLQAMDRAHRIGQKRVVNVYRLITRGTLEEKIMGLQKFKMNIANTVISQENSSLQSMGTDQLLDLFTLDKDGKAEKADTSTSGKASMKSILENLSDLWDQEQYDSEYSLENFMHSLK
# UniProt Q14457, sequence (Q14457 whole entry, looked up): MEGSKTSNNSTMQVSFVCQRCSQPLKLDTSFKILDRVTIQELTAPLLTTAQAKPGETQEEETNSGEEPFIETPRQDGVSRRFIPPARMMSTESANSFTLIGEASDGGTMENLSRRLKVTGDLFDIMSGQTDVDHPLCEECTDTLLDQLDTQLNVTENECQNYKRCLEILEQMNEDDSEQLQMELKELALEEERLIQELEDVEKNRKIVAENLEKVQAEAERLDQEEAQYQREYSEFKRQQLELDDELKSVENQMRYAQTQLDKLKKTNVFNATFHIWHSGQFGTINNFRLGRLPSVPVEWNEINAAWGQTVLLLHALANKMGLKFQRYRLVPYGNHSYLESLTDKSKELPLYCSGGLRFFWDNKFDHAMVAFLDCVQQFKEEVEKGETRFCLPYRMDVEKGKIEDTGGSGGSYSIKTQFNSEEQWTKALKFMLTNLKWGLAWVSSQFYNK
# UniProt Q9BR61, sequence (Q9BR61 whole entry, looked up): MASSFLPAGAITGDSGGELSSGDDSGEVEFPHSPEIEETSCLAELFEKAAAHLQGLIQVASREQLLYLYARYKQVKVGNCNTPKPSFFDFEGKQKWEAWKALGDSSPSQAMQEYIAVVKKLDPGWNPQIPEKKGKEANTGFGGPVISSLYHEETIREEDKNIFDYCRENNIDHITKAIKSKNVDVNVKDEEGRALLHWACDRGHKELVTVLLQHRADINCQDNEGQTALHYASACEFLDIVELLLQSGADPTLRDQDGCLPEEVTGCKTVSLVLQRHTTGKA
# UniProt O75882, sequence (O75882 whole entry, looked up): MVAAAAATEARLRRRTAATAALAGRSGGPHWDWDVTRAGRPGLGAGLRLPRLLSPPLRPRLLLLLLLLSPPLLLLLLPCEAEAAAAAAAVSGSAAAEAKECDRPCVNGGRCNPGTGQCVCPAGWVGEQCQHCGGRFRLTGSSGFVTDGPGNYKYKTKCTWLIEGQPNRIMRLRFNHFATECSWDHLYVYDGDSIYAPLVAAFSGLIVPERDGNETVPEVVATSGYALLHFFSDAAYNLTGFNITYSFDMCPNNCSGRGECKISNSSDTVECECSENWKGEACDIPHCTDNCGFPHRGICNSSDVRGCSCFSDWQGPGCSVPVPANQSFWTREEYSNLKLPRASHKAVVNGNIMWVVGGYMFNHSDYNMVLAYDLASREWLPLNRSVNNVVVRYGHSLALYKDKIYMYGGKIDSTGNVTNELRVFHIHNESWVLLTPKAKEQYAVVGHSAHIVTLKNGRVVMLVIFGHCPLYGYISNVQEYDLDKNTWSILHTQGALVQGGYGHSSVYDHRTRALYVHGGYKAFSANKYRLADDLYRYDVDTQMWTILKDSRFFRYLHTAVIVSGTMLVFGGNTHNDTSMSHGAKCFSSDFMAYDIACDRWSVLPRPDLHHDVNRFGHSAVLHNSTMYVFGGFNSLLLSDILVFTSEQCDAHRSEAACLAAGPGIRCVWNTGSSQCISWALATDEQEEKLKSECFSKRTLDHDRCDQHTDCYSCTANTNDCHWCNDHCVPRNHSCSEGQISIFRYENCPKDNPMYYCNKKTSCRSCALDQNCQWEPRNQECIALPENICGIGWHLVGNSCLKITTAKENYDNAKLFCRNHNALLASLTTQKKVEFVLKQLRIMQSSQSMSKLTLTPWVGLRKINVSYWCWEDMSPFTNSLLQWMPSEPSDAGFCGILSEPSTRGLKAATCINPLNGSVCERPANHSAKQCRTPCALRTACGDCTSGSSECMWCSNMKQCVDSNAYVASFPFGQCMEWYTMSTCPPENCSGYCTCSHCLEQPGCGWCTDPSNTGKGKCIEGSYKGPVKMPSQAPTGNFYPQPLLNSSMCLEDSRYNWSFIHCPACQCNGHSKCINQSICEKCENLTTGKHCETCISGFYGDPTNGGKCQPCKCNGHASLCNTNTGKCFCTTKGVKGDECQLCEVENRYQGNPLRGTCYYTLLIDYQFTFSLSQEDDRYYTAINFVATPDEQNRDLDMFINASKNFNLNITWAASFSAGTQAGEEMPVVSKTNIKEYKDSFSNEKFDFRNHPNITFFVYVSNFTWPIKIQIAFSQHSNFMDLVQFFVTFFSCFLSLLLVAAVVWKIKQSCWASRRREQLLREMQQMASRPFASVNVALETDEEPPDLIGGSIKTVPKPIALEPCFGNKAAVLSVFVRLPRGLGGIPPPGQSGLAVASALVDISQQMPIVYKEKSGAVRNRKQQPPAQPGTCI
# UniProt Q13733, sequence (Q13733 whole entry, looked up): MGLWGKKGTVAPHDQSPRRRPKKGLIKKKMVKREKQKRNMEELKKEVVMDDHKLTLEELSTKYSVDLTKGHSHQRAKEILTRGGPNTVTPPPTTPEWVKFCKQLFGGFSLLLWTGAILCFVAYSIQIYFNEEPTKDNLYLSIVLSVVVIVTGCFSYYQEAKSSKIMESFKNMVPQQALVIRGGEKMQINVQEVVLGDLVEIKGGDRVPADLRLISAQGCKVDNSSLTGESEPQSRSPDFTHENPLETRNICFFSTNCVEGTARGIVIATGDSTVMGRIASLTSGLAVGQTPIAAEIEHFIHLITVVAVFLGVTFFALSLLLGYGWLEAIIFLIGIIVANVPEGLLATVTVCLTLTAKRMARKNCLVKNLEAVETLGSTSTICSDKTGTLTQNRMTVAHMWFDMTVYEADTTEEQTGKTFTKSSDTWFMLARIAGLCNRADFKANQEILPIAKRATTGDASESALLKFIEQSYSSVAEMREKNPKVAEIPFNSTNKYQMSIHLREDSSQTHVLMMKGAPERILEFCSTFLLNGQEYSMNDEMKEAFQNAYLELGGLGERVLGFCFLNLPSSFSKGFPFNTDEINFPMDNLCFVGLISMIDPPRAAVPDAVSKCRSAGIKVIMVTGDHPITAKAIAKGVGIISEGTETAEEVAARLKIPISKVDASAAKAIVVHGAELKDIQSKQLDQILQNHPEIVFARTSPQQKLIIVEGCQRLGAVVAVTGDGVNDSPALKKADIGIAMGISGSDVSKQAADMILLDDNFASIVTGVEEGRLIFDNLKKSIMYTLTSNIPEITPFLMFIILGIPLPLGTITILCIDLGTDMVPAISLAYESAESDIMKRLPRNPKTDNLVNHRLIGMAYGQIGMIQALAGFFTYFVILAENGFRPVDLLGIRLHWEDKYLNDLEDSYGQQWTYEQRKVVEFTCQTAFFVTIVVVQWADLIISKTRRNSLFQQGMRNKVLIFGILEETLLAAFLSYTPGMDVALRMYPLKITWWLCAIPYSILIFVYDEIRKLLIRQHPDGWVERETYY
Target,log2 fold change [1],log2 fold change [2],log2 fold change [3],log2 fold change [4],log2 fold change [5],log2 fold change [6],log2 fold change [7],log2 fold change [8],log2 fold change [9],log2 fold change [10],log2 fold change [11],log2 fold change [12],log2 fold change [13],log2 fold change [14],log2 fold change [15],log2 fold change [16],log2 fold change [17],log2 fold change [18],log2 fold change [19],log2 fold change [20]
ARL2BP (UniProt Q9Y2Y0),0.093,-0.047,-0.021,0.082,0.002,-0.153,0.055,0.147,-0.12,-0.055,0.287,-0.061,0.062,-0.012,-0.074,-0.049,0.028,0.02,-0.025,0.098
AUP1 (UniProt Q9Y679),0.052,-0.116,-0.062,0.031,-0.062,-0.015,-0.04,-0.041,0.029,-0.037,-0.069,-0.269 (active),-0.014,-0.022,-0.013,-0.163,-0.034,0.022,-0.007,-0.059
ATP6V0A1 isoform 3 (UniProt Q93050),-0.253,-0.236,0.06,0.089,-0.052,0.125,0.154,0.032,0.196,-0.02,0.021,-0.105,0.073,0.112,0.027,-0.298,-0.18,-0.21,0.033,-0.284
ACBD6 (UniProt Q9BR61),-0.129,-0.115,-0.076,0.196,0.067,-0.112,-0.061,0.006,0.098,-0.047,0.099,0.034,0.016,0.09,-0.088,0.133,-0.018,-0.271,-0.14,0.012
ACAD9 (UniProt Q9H845),0.008,0.004,-0.012,-0.041,-0.001,-0.026,-0.038,-0.025,-0.004,-0.015,-0.005,-0.069,-0.017,0.017,-0.012,0.03,0.016,0.083,-0.015,0.082
BTAF1 (UniProt O14981),0.087,0.001,-0.022,-0.041,-0.027,-0.074,-0.089,-0.012,0.026,0.007,0.018,-0.006,-0.004,-0.095,0.175,0.093,-0.045,-0.028,-0.01,-0.032
ATRN (UniProt O75882),0.05,-0.047,-0.024,0.012,-0.017,-0.065,0.022,0.12,-0.05,0.045,-0.243,-0.037,0,-0.032,0.095,-0.004,0.108,0.111,0.043,0.153
BECN1 (UniProt Q14457),0.013,-0.038,-0.262,-0.065,-0.029,-0.054,-0.014,-0.013,0.001,0.018,0.094,-0.005,-0.142,-0.159,-0.081,0.117,0,-0.045,0.008,0.086
ATP1A4 (UniProt Q13733),0.066,-0.088,0.015,-0.017,0.151,0.033,-0.076,-0.108,0.021,0.118,0.042,0.006,0.006,0.063,-0.083,0.003,0.057,-0.024,-0.01,0.016
